The sample as a whole holds a higher share of hits than the screen did.
VCAM1 TNFa pot: TNF alpha stimulated VCAM1 expression potentiation; HUVEC TNFa-stimulated VCAM-1 immunofluorescence, high-content imaging; scaled per plate to unstimulated/TNFa-only wells; activation, % at 2 µM; actives 0.19% (n = 93,000); AID 808;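 active = activation above the screen mean plus 3 SD, with well images confirming the hit on visual review, cut at about 28% in these data, passing the limit was not always enough; inconclusive = activation above that limit but images do not confirm it; inactive = activation not above that limit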;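 note: signal is the number of cytoplasmic VCAM-1 stained grains per positive cell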
VCAM1 pot confirm: potentiators of TNFa-induced VCAM1 expression, confirmation, imaging, HUVEC, triplicate retest. shares compounds with VCAM1 TNFa pot. HUVEC TNFa-stimulated VCAM-1 immunofluorescence imaging. activation, % at 2 µM. 230 tested, under 10 active;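 active = activation above 30% in triplicate retests at 2 µM, then confirmed by visual review of the well images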;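 note: scaled per plate between unstimulated and TNFa-stimulated DMSO control wells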
* marks the source's active call; other numbers are inactive results; u = inconclusive.

SMILES | VCAM1 TNFa pot | others
COc1cc(NC(=O)NCCN2CCN(c3ccc(Cl)cc3)CC2)ccc1C | -1
COc1ccc(CN(C(=O)CNC(=O)c2ccco2)C(C(=O)NC2CCCC2)c2ccco2)cc1 (stereo unspecified) | -8
CCOC(=O)c1cc(C#N)c(N2CCCC2)nc1-c1ccccc1 | -7
O=C(NCCN1CCOCC1)Nc1ccc(Cl)cc1Cl | 1
CCOC(=O)CSc1nc(-c2ccccc2)nc2c1oc1ccccc12 | -4
CCC(C)(C)NC(=O)C(OC(=O)c1ccco1)c1ccccc1OC (stereo unspecified) | 8
Cc1ccc(Cc2nnc3n(-c4ccccc4)nc(C(=O)c4ccccc4)n3c2=O)cc1 | -17
O=S1(=O)CCC(S(=O)(=O)N2CCCCCC2)C1 (stereo unspecified) | -18
Cc1cccc(Oc2ccc(C(=O)NC3CCSC3=O)cn2)c1C (stereo unspecified) | 12
COC(=O)C(CC(C)C)NC(=O)c1ccc(F)cc1 (stereo unspecified) | 8
CCCC1(C(=O)OCC)NC(c2ccc(OC)cc2OC)C2C(=O)N(c3ccc4c(c3)OCCO4)C(=O)C21 (stereo unspecified) | -7
Nc1nnc(SCc2ccccc2F)n1-c1ccccc1 | -9
NC(=O)c1c(NC(NC(=O)c2ccco2)(C(F)(F)F)C(F)(F)F)sc2c1CCCC2 | -17
CCOC(=O)c1nn(-c2ccccc2C)c2nc(CC(C)C)c(C#N)c(=O)n12 | -6
Cc1nc(Nc2ccccc2)[nH]c(=O)c1CCC(C)C | u | VCAM1 pot confirm=3
CCOc1nc(-c2ccccc2)ccc1-c1noc(COC)n1 | u | VCAM1 pot confirm=-10
CCSc1nc2ccccc2n1C(=O)/C=C\c1ccc(OC)c(OC)c1 | -94
COCCn1c(SCC(=O)Nc2nnc(C)s2)nnc1-c1c[nH]c2ccccc12 | 5
CC1(C)Cc2c(sc(NC(=O)c3ccc(Br)o3)c2C#N)CO1 | -2
Cn1c(SCC(=O)Nc2ccccc2)nnc1-c1ccc(NC(=O)CCc2ccccc2)cc1 | 3
CCCn1nnc(NC(=O)COc2ccc(C3CCCCC3)cc2)n1 | 68* | VCAM1 pot confirm=-14
CCn1c(SCC(=O)N2CCN(c3cccc(Cl)c3)CC2)nc2ccccc2c1=O | -96
CC1(C)C(c2cccs2)=[N+]([O-])C2(CCCCC/C2=N\NC(N)=O)N1O (stereo unspecified) | 15
CCn1cc(C(=O)N=c2sc3ccccc3n2C)c(=O)c2ccc(C)nc21 | 0
CCOc1cc(S(=O)(=O)NC2CCCCCC2)ccc1F | -1
SMILES | VCAM1 TNFa pot | others
Cc1c(C(=O)N2CCC(C(N)=O)CC2)sc(N)c1C#N | -5
CC(Nc1cc(=O)n(C)c(=O)[nH]1)c1ccccc1 (stereo unspecified) | -9
CSc1nnc(-c2ccc(NC(=O)CCc3ccccc3)cc2)n1C | u | VCAM1 pot confirm=-5
CCN(CC)S(=O)(=O)c1cc([N+](=O)[O-])ccc1NNC(=O)Nc1ccc(Cl)c(Cl)c1 | -23
O=C(NC(NCCCN1CCOCC1)(C(F)(F)F)C(F)(F)F)C1CCCCC1 | -5
CCOC(=O)CNC(=O)CSc1nnc(Cn2cnc3ccccc32)n1C | 6
Cn1c(-c2ccccc2)cnc1SCC(=O)NCc1ccco1 | 9
Cc1cc(C)c2cc(CN(Cc3ccc4c(c3)OCO4)Cc3nnnn3Cc3ccco3)c(=O)[nH]c2c1 | 54* | VCAM1 pot confirm=-5
CCOC(=O)c1cc(CC)sc1NC(=O)Cc1ccccc1 | 35* | VCAM1 pot confirm=-9
O=C(N/N=C/C(Cl)=C\c1ccccc1)c1cnccn1 | 63* | VCAM1 pot confirm=-17
O=C(NCC1COc2ccccc2O1)C1CCN(S(=O)(=O)c2cccc3nsnc23)CC1 (stereo unspecified) | 2
CCOc1ccccc1CNS(=O)(=O)c1ccc2c(c1)oc(=O)n2C | -8
COc1ccc(CN(CC(=O)NCc2ccco2)C(=O)CCC(=O)Nc2nccs2)cc1 | 4
Cc1cc2ncn(C(=O)N3CCCC3)c2cc1C | -12
Cc1ccc(OC(=O)CCC(=O)OCCCC(F)(F)C(F)(F)F)cc1 | u | VCAM1 pot confirm=-8
C=CC(=O)Nc1ccc(Br)cc1 | -52
COC(=O)C1=C(C)N(C2CCCC2)C(=O)C1(NC(C)=O)C(F)(F)F (stereo unspecified) | 14
CC(=O)c1c(C(C)=O)c(C)n(-c2nc(-c3ccccc3)c(C)s2)c1C | -12
O=C(CN1CCOCC1)Nc1ccc(OCc2ccccc2)cc1 | 0
COc1ccccc1CN(Cc1ccco1)S(=O)(=O)c1ccc(-n2cnnn2)c(OC)c1 | 43* | VCAM1 pot confirm=-19
COc1cc(NC(=O)NS(=O)(=O)c2ccc(C)cc2)cc(OC)c1 | 60* | VCAM1 pot confirm=-23
COc1ccc2cc(CN(Cc3cccs3)Cc3nnnn3Cc3ccccc3)c(=O)[nH]c2c1 | -1
O=C(N/C=C/c1ccc(Cl)cc1)NCc1ccc(Cl)cc1 | 10

Screening results (PubChem BioAssay)
